{
  "source": "the supplement of paper PMC10849652",
  "note": "About 7,900 targets were measured; listed, in parts, are those with a hit and a random draw of the rest. About 0.6% of all pairs of compound and target were hits.",
  "data": [
    {"compound": "Cc1cccc(CC(=O)N2CCc3c2ccc(-c2cn(C)c4ncnc(N)c24)c3F)n1", "test": "log2 fold change, soluble protein after heating vs DMSO (PISA); higher = thermal stabilisation; K562 cells, 10 uM, 30 min; active = over 0.2 and 3.5 SD of the protein, either way, in both replicates (recomputed)", "how_it_was_run": "(§1)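 Values are thermal stability changes relative to control samples and are taken from duplicates. They are stated as log2 fold changes. Before quantification by TMTpro 16plex LC-MS/MS with equalised channel sums, K562 cells at 2×10^6 cells/mL were treated with 10 μM compound for 30 min, heated in aliquots for 3 min across 48°C-58°C, pooled, extracted in PBS with 0.5% NP-40 at 4°C, and centrifuged at 21,000xg for 90 min to give the soluble supernatant.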", "values": [
      {"target": "C9orf64 (UniProt Q5T6V5)", "log2 fold change": "0.218 (inactive)"},
      {"target": "CELF2 isoform 3 (UniProt O95319)", "sequence (O95319 whole entry, looked up)": "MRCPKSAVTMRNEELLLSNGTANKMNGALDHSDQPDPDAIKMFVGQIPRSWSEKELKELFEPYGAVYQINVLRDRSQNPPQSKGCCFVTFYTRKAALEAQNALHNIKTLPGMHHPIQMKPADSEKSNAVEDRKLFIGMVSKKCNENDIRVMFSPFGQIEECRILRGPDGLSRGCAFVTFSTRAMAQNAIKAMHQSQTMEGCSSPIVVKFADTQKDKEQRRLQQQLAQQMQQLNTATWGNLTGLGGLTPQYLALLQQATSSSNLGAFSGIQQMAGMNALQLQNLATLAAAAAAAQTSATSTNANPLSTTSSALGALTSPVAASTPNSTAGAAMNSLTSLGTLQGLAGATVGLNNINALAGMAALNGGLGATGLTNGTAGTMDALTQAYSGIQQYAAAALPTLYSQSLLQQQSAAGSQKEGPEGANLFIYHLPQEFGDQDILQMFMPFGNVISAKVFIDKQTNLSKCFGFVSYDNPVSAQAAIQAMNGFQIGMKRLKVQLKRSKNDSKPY", "log2 fold change": "-0.005 (inactive)"},
      {"target": "CAMSAP1 isoform 3 (UniProt Q5T5Y3)", "log2 fold change": "-0.05 (inactive)"},
      {"target": "CNOT4 isoform 6 (UniProt O95628)", "log2 fold change": "-0.036 (inactive)"},
      {"target": "CSTF2 (UniProt P33240)", "log2 fold change": "-0.061 (inactive)"},
      {"target": "CBX5 (UniProt P45973)", "sequence (P45973 whole entry, looked up)": "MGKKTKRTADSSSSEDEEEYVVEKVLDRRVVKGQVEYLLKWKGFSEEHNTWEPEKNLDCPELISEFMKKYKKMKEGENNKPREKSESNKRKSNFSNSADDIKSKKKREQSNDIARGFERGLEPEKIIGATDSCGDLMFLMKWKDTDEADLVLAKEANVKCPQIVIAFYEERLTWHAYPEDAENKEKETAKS", "log2 fold change": "0.01 (inactive)"},
      {"target": "CHD3 isoform 3 (UniProt Q12873)", "log2 fold change": "0.004 (inactive)"},
      {"target": "CCDC9 (UniProt Q9Y3X0)", "log2 fold change": "-0.032 (inactive)"},
      {"target": "CHERP (UniProt Q8IWX8)", "log2 fold change": "0.092 (inactive)"},
      {"target": "COQ9 (UniProt O75208)", "log2 fold change": "0.074 (inactive)"},
      {"target": "CPQ (UniProt Q9Y646)", "log2 fold change": "0 (inactive)"},
      {"target": "CD81 (UniProt P60033)", "log2 fold change": "-0.026 (inactive)"},
      {"target": "CDK6 (UniProt Q00534)", "sequence (Q00534 whole entry, looked up)": "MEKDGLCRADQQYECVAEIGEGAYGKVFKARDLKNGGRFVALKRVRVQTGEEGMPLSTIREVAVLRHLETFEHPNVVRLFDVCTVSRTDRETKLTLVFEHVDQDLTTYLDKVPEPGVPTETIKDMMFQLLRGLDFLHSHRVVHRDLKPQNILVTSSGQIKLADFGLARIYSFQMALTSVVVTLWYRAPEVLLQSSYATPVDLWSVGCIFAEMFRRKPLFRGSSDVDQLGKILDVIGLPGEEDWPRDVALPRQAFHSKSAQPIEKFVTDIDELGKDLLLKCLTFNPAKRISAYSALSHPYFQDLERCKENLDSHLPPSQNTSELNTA", "log2 fold change": "-0.002 (inactive)"},
      {"target": "CHMP4C (UniProt Q96CF2)", "log2 fold change": "-0.003 (inactive)"},
      {"target": "CHAC2 (UniProt Q8WUX2)", "sequence (Q8WUX2 whole entry, looked up)": "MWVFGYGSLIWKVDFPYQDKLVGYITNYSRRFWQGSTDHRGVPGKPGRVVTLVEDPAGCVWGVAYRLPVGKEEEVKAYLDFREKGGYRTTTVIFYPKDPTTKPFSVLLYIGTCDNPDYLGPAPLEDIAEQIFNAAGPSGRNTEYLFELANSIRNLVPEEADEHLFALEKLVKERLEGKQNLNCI", "log2 fold change": "-0.003 (inactive)"},
      {"target": "CSNK2B (UniProt P67870)", "log2 fold change": "0.014 (inactive)"},
      {"target": "CBR1 (UniProt P16152)", "sequence (P16152 whole entry, looked up)": "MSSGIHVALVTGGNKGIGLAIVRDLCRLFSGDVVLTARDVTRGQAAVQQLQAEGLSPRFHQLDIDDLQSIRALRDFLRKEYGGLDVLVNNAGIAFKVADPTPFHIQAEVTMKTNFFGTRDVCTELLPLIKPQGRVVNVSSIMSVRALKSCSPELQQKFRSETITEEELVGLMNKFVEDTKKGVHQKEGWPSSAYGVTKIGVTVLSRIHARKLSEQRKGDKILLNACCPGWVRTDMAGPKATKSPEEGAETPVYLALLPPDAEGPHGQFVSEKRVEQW", "log2 fold change": "0.011 (inactive)"},
      {"target": "CRKL (UniProt P46109)", "sequence (P46109 whole entry, looked up)": "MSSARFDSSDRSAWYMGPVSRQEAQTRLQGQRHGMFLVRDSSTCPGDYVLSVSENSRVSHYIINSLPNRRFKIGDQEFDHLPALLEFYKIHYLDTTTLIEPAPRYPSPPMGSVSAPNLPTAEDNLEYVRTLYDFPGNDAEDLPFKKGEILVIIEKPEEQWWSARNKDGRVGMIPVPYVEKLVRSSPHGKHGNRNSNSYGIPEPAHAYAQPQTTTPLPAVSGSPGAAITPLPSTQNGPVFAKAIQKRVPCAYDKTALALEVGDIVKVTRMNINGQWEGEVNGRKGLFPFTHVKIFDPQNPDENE", "log2 fold change": "0.013 (inactive)"},
      {"target": "CHD4 isoform 2 (UniProt Q14839)", "log2 fold change": "-0.018 (inactive)"},
      {"target": "COA6 isoform 2 (UniProt Q5JTJ3)", "log2 fold change": "0.002 (inactive)"},
      {"target": "CNDP2 (UniProt Q96KP4)", "log2 fold change": "0.006 (inactive)"},
      {"target": "CETN2 (UniProt P41208)", "log2 fold change": "-0.131 (inactive)"},
      {"target": "CAMKK2 (UniProt Q96RR4)", "log2 fold change": "-0.144 (inactive)"},
      {"target": "CKS1B (UniProt P61024)", "log2 fold change": "-0.06 (inactive)"},
      {"target": "CHEK1 (UniProt O14757)", "sequence (O14757 whole entry, looked up)": "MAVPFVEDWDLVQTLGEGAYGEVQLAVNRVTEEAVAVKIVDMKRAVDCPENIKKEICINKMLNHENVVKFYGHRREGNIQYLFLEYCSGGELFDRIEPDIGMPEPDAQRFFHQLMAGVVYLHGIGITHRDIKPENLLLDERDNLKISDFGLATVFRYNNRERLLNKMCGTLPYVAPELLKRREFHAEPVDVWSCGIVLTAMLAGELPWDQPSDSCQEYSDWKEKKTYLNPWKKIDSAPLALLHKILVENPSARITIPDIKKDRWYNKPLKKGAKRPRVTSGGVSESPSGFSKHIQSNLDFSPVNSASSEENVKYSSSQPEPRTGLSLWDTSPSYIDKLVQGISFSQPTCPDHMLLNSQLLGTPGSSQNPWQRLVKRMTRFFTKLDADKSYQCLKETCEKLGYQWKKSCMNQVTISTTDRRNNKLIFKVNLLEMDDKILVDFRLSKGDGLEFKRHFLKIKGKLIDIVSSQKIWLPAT", "log2 fold change": "0.02 (inactive)"},
      {"target": "CLPP (UniProt Q16740)", "log2 fold change": "-0.045 (inactive)"},
      {"target": "CDK9 isoform 2 (UniProt P50750)", "log2 fold change": "0.108 (inactive)"},
      {"target": "CHAMP1 (UniProt Q96JM3)", "log2 fold change": "0.049 (inactive)"},
      {"target": "CCDC167 (UniProt Q9P0B6)", "sequence (Q9P0B6 whole entry, looked up)": "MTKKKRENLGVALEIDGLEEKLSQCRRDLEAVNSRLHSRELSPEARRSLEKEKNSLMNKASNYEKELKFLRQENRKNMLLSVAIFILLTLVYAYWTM", "log2 fold change": "-0.057 (inactive)"},
      {"target": "CALCOCO2 isoform 4 (UniProt Q13137)", "log2 fold change": "-0.061 (inactive)"},
      {"target": "CPSF3 (UniProt Q9UKF6)", "sequence (Q9UKF6 whole entry, looked up)": "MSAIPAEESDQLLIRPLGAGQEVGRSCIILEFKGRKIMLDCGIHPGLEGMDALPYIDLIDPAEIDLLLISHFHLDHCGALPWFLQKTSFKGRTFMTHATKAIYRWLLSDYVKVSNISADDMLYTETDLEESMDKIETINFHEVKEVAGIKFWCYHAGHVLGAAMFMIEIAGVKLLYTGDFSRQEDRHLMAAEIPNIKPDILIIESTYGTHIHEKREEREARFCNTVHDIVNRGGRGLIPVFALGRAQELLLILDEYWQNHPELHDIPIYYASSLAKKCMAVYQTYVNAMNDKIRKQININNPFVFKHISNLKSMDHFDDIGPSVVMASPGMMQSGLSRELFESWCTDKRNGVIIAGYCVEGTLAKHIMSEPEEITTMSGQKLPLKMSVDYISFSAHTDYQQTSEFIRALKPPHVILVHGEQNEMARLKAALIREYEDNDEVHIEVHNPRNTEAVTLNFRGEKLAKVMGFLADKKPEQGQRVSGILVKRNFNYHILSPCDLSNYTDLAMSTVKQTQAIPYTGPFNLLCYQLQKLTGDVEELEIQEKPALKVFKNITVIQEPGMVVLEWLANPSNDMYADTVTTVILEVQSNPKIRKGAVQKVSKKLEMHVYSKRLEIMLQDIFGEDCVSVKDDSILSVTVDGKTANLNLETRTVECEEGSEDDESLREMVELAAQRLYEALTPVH", "log2 fold change": "0.041 (inactive)"},
      {"target": "CLASP2 isoform 3 (UniProt O75122)", "sequence (O75122 whole entry, looked up)": "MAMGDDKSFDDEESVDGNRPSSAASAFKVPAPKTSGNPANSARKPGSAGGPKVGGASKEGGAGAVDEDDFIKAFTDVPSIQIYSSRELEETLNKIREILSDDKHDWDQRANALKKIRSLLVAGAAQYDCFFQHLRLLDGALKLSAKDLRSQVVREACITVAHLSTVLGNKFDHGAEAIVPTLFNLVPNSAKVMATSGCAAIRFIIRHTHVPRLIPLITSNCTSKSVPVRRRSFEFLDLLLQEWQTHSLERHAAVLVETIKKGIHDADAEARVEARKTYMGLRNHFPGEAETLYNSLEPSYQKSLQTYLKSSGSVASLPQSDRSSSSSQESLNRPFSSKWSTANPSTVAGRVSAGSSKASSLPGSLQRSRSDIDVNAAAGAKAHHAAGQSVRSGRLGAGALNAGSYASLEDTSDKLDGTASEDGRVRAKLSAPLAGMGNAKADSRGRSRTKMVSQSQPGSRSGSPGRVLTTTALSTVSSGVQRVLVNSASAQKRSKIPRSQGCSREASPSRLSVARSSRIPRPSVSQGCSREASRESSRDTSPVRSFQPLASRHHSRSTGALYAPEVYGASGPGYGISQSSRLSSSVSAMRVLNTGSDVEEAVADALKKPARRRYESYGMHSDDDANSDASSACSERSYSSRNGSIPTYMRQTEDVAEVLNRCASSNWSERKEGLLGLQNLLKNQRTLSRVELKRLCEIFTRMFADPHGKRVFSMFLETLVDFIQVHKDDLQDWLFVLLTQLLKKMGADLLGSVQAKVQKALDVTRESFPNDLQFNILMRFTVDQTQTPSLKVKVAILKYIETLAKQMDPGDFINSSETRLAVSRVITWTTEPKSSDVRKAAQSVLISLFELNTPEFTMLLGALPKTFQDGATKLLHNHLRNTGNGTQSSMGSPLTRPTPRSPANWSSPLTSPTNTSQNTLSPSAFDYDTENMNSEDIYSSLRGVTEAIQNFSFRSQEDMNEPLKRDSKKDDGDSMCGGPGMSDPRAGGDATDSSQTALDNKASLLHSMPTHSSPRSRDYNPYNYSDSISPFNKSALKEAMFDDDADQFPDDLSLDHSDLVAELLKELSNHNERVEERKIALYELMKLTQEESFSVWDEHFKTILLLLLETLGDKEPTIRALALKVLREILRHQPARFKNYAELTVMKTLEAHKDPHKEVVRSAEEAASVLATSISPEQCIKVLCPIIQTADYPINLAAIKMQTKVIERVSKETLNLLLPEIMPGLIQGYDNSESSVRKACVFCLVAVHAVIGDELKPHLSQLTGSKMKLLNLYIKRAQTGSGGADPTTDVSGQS", "log2 fold change": "0.058 (inactive)"},
      {"target": "CLSPN (UniProt Q9HAW4)", "log2 fold change": "-0.035 (inactive)"},
      {"target": "COMMD2 (UniProt Q86X83)", "log2 fold change": "-0.066 (inactive)"},
      {"target": "CLCN3 (UniProt P51790)", "log2 fold change": "-0.022 (inactive)"},
      {"target": "CCNK isoform 4 (UniProt O75909)", "sequence (O75909 whole entry, looked up)": "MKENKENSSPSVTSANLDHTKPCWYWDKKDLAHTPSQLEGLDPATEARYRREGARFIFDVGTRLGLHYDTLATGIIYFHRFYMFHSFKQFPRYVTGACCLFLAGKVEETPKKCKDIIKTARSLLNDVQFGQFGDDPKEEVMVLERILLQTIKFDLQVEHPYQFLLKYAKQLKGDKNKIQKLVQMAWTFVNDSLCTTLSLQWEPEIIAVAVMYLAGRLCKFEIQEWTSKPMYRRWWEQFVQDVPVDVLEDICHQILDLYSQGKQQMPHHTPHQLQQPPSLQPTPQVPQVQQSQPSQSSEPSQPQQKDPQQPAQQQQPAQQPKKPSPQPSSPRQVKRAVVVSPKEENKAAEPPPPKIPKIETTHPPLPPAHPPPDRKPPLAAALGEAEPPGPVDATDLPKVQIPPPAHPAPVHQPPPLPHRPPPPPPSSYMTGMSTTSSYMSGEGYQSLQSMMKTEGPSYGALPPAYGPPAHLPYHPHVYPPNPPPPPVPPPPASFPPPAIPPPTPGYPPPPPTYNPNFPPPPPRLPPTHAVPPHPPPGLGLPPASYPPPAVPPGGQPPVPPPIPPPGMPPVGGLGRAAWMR", "log2 fold change": "-0.021 (inactive)"}
    ]},
    {"compound": "Cc1cn(-c2cc(NC(=O)c3ccc(C)c(Nc4nccc(-c5cccnc5)n4)c3)cc(C(F)(F)F)c2)cn1 [nilotinib]", "test": "log2 fold change, soluble protein after heating vs DMSO (PISA); higher = thermal stabilisation; K562 cells, 10 uM, 30 min; active = over 0.2 and 3.5 SD of the protein, either way, in both replicates (recomputed)", "how_it_was_run": "as §1", "values": [
      {"target": "C9orf64 (UniProt Q5T6V5)", "log2 fold change": "-0.045 (inactive)"},
      {"target": "CELF2 isoform 3 (UniProt O95319)", "log2 fold change": "-0.001 (inactive)"},
      {"target": "CAMSAP1 isoform 3 (UniProt Q5T5Y3)", "log2 fold change": "0.043 (inactive)"},
      {"target": "CNOT4 isoform 6 (UniProt O95628)", "log2 fold change": "-0.024 (inactive)"},
      {"target": "CSTF2 (UniProt P33240)", "log2 fold change": "-0.029 (inactive)"},
      {"target": "CBX5 (UniProt P45973)", "log2 fold change": "0.002 (inactive)"},
      {"target": "CHD3 isoform 3 (UniProt Q12873)", "log2 fold change": "-0.093 (inactive)"},
      {"target": "CCDC9 (UniProt Q9Y3X0)", "log2 fold change": "0.002 (inactive)"},
      {"target": "CHERP (UniProt Q8IWX8)", "log2 fold change": "-0.13 (inactive)"},
      {"target": "COQ9 (UniProt O75208)", "log2 fold change": "-0.06 (inactive)"},
      {"target": "CPQ (UniProt Q9Y646)", "log2 fold change": "0.017 (inactive)"},
      {"target": "CD81 (UniProt P60033)", "log2 fold change": "0.051 (inactive)"},
      {"target": "CDK6 (UniProt Q00534)", "log2 fold change": "-0.021 (inactive)"},
      {"target": "CHMP4C (UniProt Q96CF2)", "log2 fold change": "-0.03 (inactive)"},
      {"target": "CHAC2 (UniProt Q8WUX2)", "log2 fold change": "0.078 (inactive)"},
      {"target": "CSNK2B (UniProt P67870)", "log2 fold change": "0.052 (inactive)"},
      {"target": "CBR1 (UniProt P16152)", "log2 fold change": "-0.012 (inactive)"},
      {"target": "CRKL (UniProt P46109)", "log2 fold change": "-1.34 (active)"},
      {"target": "CHD4 isoform 2 (UniProt Q14839)", "log2 fold change": "-0.143 (inactive)"},
      {"target": "COA6 isoform 2 (UniProt Q5JTJ3)", "log2 fold change": "-0.064 (inactive)"},
      {"target": "CNDP2 (UniProt Q96KP4)", "log2 fold change": "0.045 (inactive)"},
      {"target": "CETN2 (UniProt P41208)", "log2 fold change": "0.071 (inactive)"},
      {"target": "CAMKK2 (UniProt Q96RR4)", "log2 fold change": "-0.008 (inactive)"},
      {"target": "CKS1B (UniProt P61024)", "log2 fold change": "0.14 (inactive)"},
      {"target": "CHEK1 (UniProt O14757)", "log2 fold change": "-0.05 (inactive)"},
      {"target": "CLPP (UniProt Q16740)", "log2 fold change": "0.022 (inactive)"},
      {"target": "CDK9 isoform 2 (UniProt P50750)", "log2 fold change": "-0.045 (inactive)"},
      {"target": "CHAMP1 (UniProt Q96JM3)", "log2 fold change": "0 (inactive)"},
      {"target": "CCDC167 (UniProt Q9P0B6)", "log2 fold change": "-0.03 (inactive)"},
      {"target": "CALCOCO2 isoform 4 (UniProt Q13137)", "log2 fold change": "-0.039 (inactive)"},
      {"target": "CPSF3 (UniProt Q9UKF6)", "log2 fold change": "-0.006 (inactive)"},
      {"target": "CLASP2 isoform 3 (UniProt O75122)", "log2 fold change": "-0.067 (inactive)"},
      {"target": "CLSPN (UniProt Q9HAW4)", "log2 fold change": "0.018 (inactive)"},
      {"target": "COMMD2 (UniProt Q86X83)", "log2 fold change": "-0.132 (inactive)"},
      {"target": "CLCN3 (UniProt P51790)", "log2 fold change": "-0.007 (inactive)"},
      {"target": "CCNK isoform 4 (UniProt O75909)", "log2 fold change": "0.045 (inactive)"}
    ]}
  ]
}
